The remaining activity is the signal under treatment as a percentage of the control signal.

Values joined by “and” are separate entries in the source; they are usually repeats but may differ in a detail not shown here. Identical values can stand only once. Active and inactive are the calls of the source. Cut-off read from the data, not from the text of the source: active = remaining activity below about 50%; inactive = the rest.

Our source for the remaining activity values is PubChem BioAssay AID602143 (Vanderbilt Specialized Chemistry Center, 2011).

Phospholipase D2 (Homo sapiens), sequence (O14939 whole entry, looked up): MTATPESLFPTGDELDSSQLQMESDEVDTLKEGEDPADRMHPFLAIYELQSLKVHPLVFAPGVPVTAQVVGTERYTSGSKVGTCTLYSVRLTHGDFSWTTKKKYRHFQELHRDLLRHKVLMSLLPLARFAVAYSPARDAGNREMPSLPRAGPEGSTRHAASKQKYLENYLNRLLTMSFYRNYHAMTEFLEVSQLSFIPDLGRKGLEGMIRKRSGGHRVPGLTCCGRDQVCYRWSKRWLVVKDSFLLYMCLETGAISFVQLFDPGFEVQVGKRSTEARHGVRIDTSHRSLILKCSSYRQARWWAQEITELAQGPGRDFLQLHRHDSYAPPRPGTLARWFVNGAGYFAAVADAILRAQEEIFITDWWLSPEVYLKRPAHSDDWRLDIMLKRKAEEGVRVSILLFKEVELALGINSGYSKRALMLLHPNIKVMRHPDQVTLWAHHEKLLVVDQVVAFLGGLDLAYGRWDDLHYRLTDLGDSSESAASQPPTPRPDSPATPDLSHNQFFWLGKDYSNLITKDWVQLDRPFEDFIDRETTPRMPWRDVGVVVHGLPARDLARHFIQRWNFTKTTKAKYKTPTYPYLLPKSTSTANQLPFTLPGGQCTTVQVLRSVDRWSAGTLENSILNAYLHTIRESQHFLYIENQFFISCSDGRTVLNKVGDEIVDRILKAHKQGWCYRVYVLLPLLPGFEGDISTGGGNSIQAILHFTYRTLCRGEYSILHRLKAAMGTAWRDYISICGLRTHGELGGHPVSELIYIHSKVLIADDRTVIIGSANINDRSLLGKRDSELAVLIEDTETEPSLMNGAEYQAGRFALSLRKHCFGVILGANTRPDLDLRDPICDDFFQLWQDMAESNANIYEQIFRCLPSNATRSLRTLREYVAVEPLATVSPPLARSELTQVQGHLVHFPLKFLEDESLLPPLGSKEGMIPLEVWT
Phospholipase D2 (Homo sapiens), sequence (O14939 whole entry, looked up): as above

This experiment concerns the target Phospholipase D2 (Homo sapiens) (UniProt O14939). Description: PLD2 inhibitors in cells, cell-based, HEK293, single concentration (AID 602143).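 Note: tested at 200 nM.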 The following applies: HEK293 cellular PLD2 activity, percent of control; hits give low values.
As for `O=C(NCCN1CCC2(CC1)C(=O)NCN2c1ccc(F)cc1)c1cc2cc(F)ccc2[nH]1`, the remaining activity is 14.3% (active).

Consider `O=C(NCCN1CCC2(CC1)C(=O)Oc1ccccc12)c1cnc2ccccc2c1`, for which the remaining activity was 57.4% (inactive).

For the compound `O=C(C#Cc1ccccc1)NCCN1CCC2(CC1)C(=O)NCN2c1ccccc1`, the remaining activity was 47.9% (active).

For `O=C(NCCN1CCC2(CC1)C(=O)NCN2c1cccc(Cl)c1)c1ccc2ccccc2c1`, the remaining activity is 72% (inactive).

On to `COc1cccc(C(=O)NCCN2CCC3(CC2)C(=O)NCN3c2ccccc2)n1`, for which the remaining activity is 60.7% (inactive).

As for `O=C(N[C@@H](Cc1ccccc1)CN1CCC2(CC1)C(=O)NCN2c1ccccc1)c1ccc(F)c(F)c1`, the remaining activity is 102% (inactive).

Regarding `O=C(NCCN1CCC2(CC1)C(=O)NCN2c1ccccc1)c1cnco1`, the remaining activity was 80.4% (inactive).

In the case of `O=C(c1cnc2ccccc2c1)N1CC(N2CCC(n3c(=O)[nH]c4cc(Br)ccc43)CC2)C1`, the remaining activity was 99.7% (inactive).

In the case of `O=C(NCCN1CCC2(CC1)C(=O)NCN2c1ccc(F)c(F)c1)c1cnc2ccccc2c1`, the remaining activity is 26.1% (active).

As for `COc1cc(OC)cc(C(=O)NCCN2CCC3(CC2)C(=O)NCN3c2cccc(F)c2)c1`, the remaining activity is 84.7% (inactive).

For the compound `O=C(NCCN1CCC2(CC1)C(=O)NCN2c1ccccc1)c1cccc(Cl)n1`, the remaining activity was 52.9% (inactive).

Regarding `O=C(NCCN1CCC2(CC1)C(=O)NCN2c1ccccc1)c1ccnnc1`, the remaining activity was 101% (inactive).

Consider `C[C@@H](CN1CCC2(CC1)C(=O)NCN2c1ccc(F)c(F)c1)NC(=O)c1cc2cc(F)ccc2[nH]1`, for which the remaining activity was 4.81% (active).

For `CCCCCC(=O)NCCN1CCC2(CC1)C(=O)NCN2c1cccc(F)c1`, the remaining activity is 80.7% (inactive).

In the case of `O=C(NCCN1CCC2(CC1)C(=O)NCN2c1ccccc1)c1ccc(-c2ccccc2)o1`, the remaining activity was 50.1% (inactive).

`O=C(NCCN1CCC2(CC1)C(=O)NCN2c1ccc(F)cc1)c1ccc2ccccc2c1`: the remaining activity was 34.3% (active).

In the case of `O=C(NCCN1CCC2(CC1)C(=O)NCN2c1cccc(F)c1)c1cnc2ccccc2c1`, the remaining activity is 5.53% (active).

`COc1ccc(CC(=O)NCCN2CCC3(CC2)C(=O)NCN3c2cccc(F)c2)cc1OC`: the remaining activity was 102% (inactive) and 91.9% (inactive).

Turning to `Cc1cccc(C(=O)NCCN2CCC3(CC2)C(=O)NCN3c2ccccc2)n1`, the remaining activity was 89% (inactive).

Take `O=C(NCCN1CCC2(CC1)C(=O)NCN2c1ccccc1)c1ccc2cc(F)ccc2c1`: the remaining activity was 68.8% (inactive).

`O=C(NCCN1CCC2(CC1)C(=O)NCN2c1cccc(F)c1)C(c1ccccc1)c1ccccc1`: the remaining activity was 92.3% (inactive).

For `C[C@@H](CN1CCC2(CC1)C(=O)NCN2c1ccccc1)NC(=O)[C@@H]1C[C@H]1c1ccccc1`, the remaining activity is 75.9% (inactive).

As to `O=C(NCCN1CCC2(CC1)C(=O)NCN2c1ccc(F)c(F)c1)c1ccc(F)cc1`, the remaining activity is 49.6% (active).

Take `O=C(c1ccc(F)c(F)c1)N1CCC[C@@H]1CN1CCC2(CC1)C(=O)NCN2c1ccccc1`: the remaining activity was 124% (inactive).

For `O=C(c1cccc(F)c1)N(CCN1CCC2(CC1)C(=O)NCN2c1cccc(F)c1)C(=O)c1cccc(F)c1`, the remaining activity is 71.6% (inactive).

With `O=C(NCCN1CCC2(CC1)C(=O)NCN2c1cccc(F)c1)c1cc2cc(F)ccc2[nH]1`, the remaining activity was 0.401% (active).

Regarding `O=C(NCCN1CCC2(CC1)C(=O)NCN2c1cccc(F)c1)c1cc(C(F)(F)F)ccc1C(F)(F)F`, the remaining activity was 87.9% (inactive).

Regarding `O=C(NCCN1CCC2(CC1)C(=O)NCN2c1ccccc1)c1cc2cccnc2s1`, the remaining activity was 79.2% (inactive).

As for `O=C(NCCN1CCC2(CC1)C(=O)NCN2c1ccc(Br)cc1)c1ccc2ccccc2c1`, the remaining activity is 52% (inactive).

In the case of `O=C(NCCN1CCC2(CC1)C(=O)NCN2c1ccccc1)c1ccc(F)cc1O`, the remaining activity is 82.6% (inactive).

Consider `C[C@H](N)CN1CCC2(CC1)C(=O)NCN2c1ccccc1` (tested in a mixture with another compound), for which the remaining activity was 74.1% (inactive).

As for `CN1CN(c2ccccc2)C2(CCN(CCNC(=O)c3ccc4ccccc4c3)CC2)C1=O`, the remaining activity was 57.9% (inactive).

Turning to `CC(C)(C)C(=O)NCCN1CCC2(CC1)C(=O)NCN2c1cccc(F)c1`, the remaining activity was 74.9% (inactive).

For `O=C(NCCN1CCC2(CC1)C(=O)NCN2c1ccccc1)c1ccc2c(c1)OCO2`, the remaining activity is 90% (inactive).

For `O=C(C1C[C@H]1c1ccccc1)N1CC(N2CCC(n3c(=O)[nH]c4ccccc43)CC2)C1` (stereo not given in full), the remaining activity was 87.7% (inactive).
